From PubChem
ELG1 repair inh – qHTS screen for small molecules that inhibit ELG1-dependent DNA repair in human embryonic kidney (HEK293T) cells expressing luciferase-tagged ELG1; AID 504467, 2011; Potency, µM (titrated, usually from 46.1 µM), without a hit: at the highest dose activity change, negative = inhibition, usual class: inhibitors; HEK293T ELG1-luciferase reporter, luminescence, 16 h; DNA damage induced by 5-fluorouridine; 330,000 compounds, 2.3% hits; note: % is set by controls: 0 for no effect and ±100 for the full control effect; nearly all actives have a fitted effect of over 55% in size
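5-Fluorouridine DNA damage + compound/DMSO, 2,000 cells/well, 16 h, 37 °C/5% CO2. ONE-Glo, 30 min RT, luminescence. Readout = decrease in reporter signal.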
VP16 counter – VP16 counterscreen qHTS for inhibitors of ROR gamma transcriptional activity | Drosophila S2 Gal4-VP16 UAS-luciferase, luminescence, 20 h | Potency, µM (titrated, usually from 53.6 µM), for inactives: at the highest dose activity, negative = inhibition, hits mostly inhibitors | 310,000 compounds, 3.5% hits;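 note: Gal4-VP16 expression switched on by copper sulfate through the metallothionein promoter; % is set by controls: 0 for no effect and ±100 for the full control effect; nearly all actives have a fitted effect of over 50% in size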
RORgamma inh – qHTS for inhibitors of ROR gamma transcriptional activity; Nuclear receptor ROR-gamma (Mus musculus), P51450; Drosophila S2 Gal4-RORgamma UAS-luciferase reporter, 20 h; Potency, µM (doses to about 53.6 µM), inactives show at the top dose activity change, negative = inhibition, most hits filed as inhibitors; 310,000 compounds, 5.4% hits; AID 2551, 2010; note: % is set by controls: 0 for no effect and ±100 for the full control effect; nearly all actives have a fitted effect of over 60% in size
Target sequence (P51450 whole entry, looked up, the tested form may be a part): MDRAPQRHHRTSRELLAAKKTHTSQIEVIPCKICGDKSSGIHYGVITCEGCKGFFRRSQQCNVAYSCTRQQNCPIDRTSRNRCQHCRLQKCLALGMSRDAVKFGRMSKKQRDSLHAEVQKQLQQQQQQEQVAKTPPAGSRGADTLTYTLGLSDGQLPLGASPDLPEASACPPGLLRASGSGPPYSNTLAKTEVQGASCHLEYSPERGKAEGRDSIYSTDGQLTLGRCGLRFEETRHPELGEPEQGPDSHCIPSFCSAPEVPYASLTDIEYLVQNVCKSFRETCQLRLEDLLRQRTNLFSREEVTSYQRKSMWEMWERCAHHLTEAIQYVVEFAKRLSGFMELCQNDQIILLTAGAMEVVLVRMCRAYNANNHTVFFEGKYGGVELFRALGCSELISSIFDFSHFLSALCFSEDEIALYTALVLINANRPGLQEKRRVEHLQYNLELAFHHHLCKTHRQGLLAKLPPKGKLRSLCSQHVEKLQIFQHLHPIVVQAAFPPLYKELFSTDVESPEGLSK
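Drosophila S2 cells stably expressing Gal4-DBD/mouse RORγ fusion under metallothionein promoter plus UAS-luciferase; compound 1 h, then 700 uM CuSO4 induction for 20 h at ambient temperature; inhibition read as reduced luminescence.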
SW480 rereplic – A quantitative high throughput screen for small molecules that induce DNA re-replication in SW480 colon adenocarcinoma cells. SW480 DNA re-replication, Hoechst DNA content imaging, 48 h. Potency, µM (doses to about 46.1 µM), for inactives: at the top dose re-replication activation, most hits filed as activators. 340,000 compounds, 1.8% hits. AID 624297, 2012; note: % of control where 0% means no effect; nearly all actives have a fitted effect of over 55% in size
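Hoechst fluorescence of nuclei (405 nm excitation, 500-530 nm emission) measured by plate-scanning imager after 48 hr compound exposure at 37 C; re-replication scored as increased number of nuclei with elevated intensity.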
MCF10A rereplic – A quantitative high throughput screen for small molecules that induce DNA re-replication in MCF 10a normal breast cells; MCF 10A DNA re-replication, Hoechst nuclear intensity, 48 h; Potency, µM (highest dose often 46.1 µM), for inactives: at the top dose activity, positive = re-replication, actives largely listed as activators; 350,000 compounds, 2.9% hits; AID 624296, 2012; note: % of control where 0% means no effect; nearly all actives have a fitted effect of over 50% in size
Numbers without * were called inactive; ? = inconclusive; . = no result shown; [ ] = dose if it differs, or a comment. Sampled rows, rich in hits. Any-hit rate of the full collection: about 10%. Calls come from the whole dose curve; as a rule, active = well fitted curve in the direction sought with a large enough effect; inconclusive = small, poorly fitted or top-dose-only effect, or another doubt; inactive = no such curve, though single readings can be large; an effect the other way counts as inactive or inconclusive. Potency is the fitted concentration of half-maximal effect.

SMILES | ELG1 repair inh | VP16 counter | RORgamma inh | SW480 rereplic | MCF10A rereplic
O=S(=O)(Nc1nc2ccccc2nc1Nc1cccc(S(=O)(=O)N2CCCCC2)c1)c1ccccc1 | ? | 13µM* | ? | 14% | ?
Cc1ccc(S(=O)(=O)N/N=C\c2ccc3c(c2)OCO3)cc1 | 4% | -7% | 21% | 21% | -3%
COc1ccc(N2CCC(CNC(=S)Nc3cccc(C)c3)C2)cc1 (configuration not stated) | -4% | 5µM* | 4µM* | -8% | -1%
Cc1ccc(O)c(-c2cc(-c3ccccc3[N+](=O)[O-])[nH]n2)c1 | -17% | ? | ? | 5% | ?
Cc1ccccc1NC(=O)NC1(C(=O)N2CCC(C(N)=O)CC2)CCCCC1 | 10% | 17% | -17% | 0% | -1%
NC(=S)N=Nc1c(O)[nH]c2ccc(F)cc12 | 13% | ? | 4.5µM* | -7% | -1%
O=[N+]([O-])CC(c1ccccc1)c1c[nH]c2ccccc12 (configuration not stated) | . | . | . | 169% | 15µM*
CCn1c(-c2nn(C)cc2Cl)n[nH]c1=S | 29% | ? | 11µM* | -5% | 5%
Cc1cc2ncn(CCOc3ccccc3)c2cc1C | ? | -30% | 13µM* | -60% | 19%
O=C(O)Cc1sc(Nc2cccc3ccccc23)nc1-c1ccccc1 | 22% | . | . | -7% | -2%
C#CCOCCOCCOCCNc1nc(N2CCN(C(=O)[C@H]([C@@H](C)CC)n3cc([C@@H](N)CC(C)C)nn3)CC2)nc(N2CCN(C(=O)[C@H]([C@@H](C)CC)n3cc([C@@H](N)CC(C)C)nn3)CC2)n1 | 17% | -4% | 11% | -2% | -5%
CN(C)S(=O)(=O)c1ccc(C(=O)NN2C(=O)NC3(CCCCC3)C2=O)cc1 | 21% | . | . | -8% | -3%
Cc1cc(N2O[C@H]3C=C[C@@H]2C3)no1 | ? | . | . | 3% | 15%
COc1ccc(N(CC(=O)N2CCOCC2)S(C)(=O)=O)c(OC)c1 | -17% | -4% | -40% | -34% | 10%
C/C=C1\C(=O)CC2C3CCC4=CC(=O)CC[C@]4(C)C3CC[C@]12C (some centres not stated) | . | 6% | 8% | . | .
C=C(C)CNC(=S)N/N=C(\C)c1ccc(-n2ccnc2)cc1 | ? | 7.9µM* | 6.3µM* | -5% | ?
Cc1onc(-c2ccccc2)c1C(=O)NCCc1ccncc1 | -3% | 0% | -22% | 27% | 13%
CN(CC(=O)Nc1ccccc1Br)C(=O)c1ccccc1-c1nc2ccccc2s1 | 21µM* | -25% | -20% | 0% | 22%
Cc1ccc(C(NC(=O)N2CCCCC2)=C(Cl)Cl)cc1F | ? | 7.1µM* | 11µM* | 6.5µM* | 16µM*
Clc1ccc(C2Nc3ccccc3-n3cccc32)cc1 (configuration not stated) | ? | -7% | -10% | ? | 16µM*
O=C(Nc1nnc(-c2cccs2)o1)c1ccco1 | ? | 6.3µM* | 2.5µM* | -8% | 7%
Cc1cc([N+](=O)[O-])cc(/C=N\NC(=O)C2COc3ccccc3O2)c1O (configuration not stated) | 21µM* | 4.5µM* | 2.2µM* | ? | 15%
CC(=O)n1c2ccccc2c2ccccc21 | -28% | -1% | 25% | -10% | ?
Cc1ccc(NC(=S)c2nc3ccccc3s2)cc1 | ? | 2µM* | 1µM* | 1% | -2%
CC(=O)c1cccc(NC(=S)NC(=O)c2cccc(Cl)c2)c1 | ? | 10µM* | 2.8µM* | -7% | 3%
SMILES | ELG1 repair inh | VP16 counter | RORgamma inh | SW480 rereplic | MCF10A rereplic
Cc1ccsc1/C=C/c1ccc2ccccc2n1 | ? | ? | 10µM* | -2% | ?
CCOC(=O)c1c(NC(=O)C(=O)N/N=C/c2ccc(O)c(OC)c2)sc2c1CCCCC2 | 15µM* | -23% | 20% | 1% | ?
O=c1c2ccccc2nc(/C=C/c2ccc3c(c2)OCO3)n1CCCO | -6% | -5% | 21% | 3% | ?
Cc1cccc(Cc2c(C)nc3nc(SCC(=O)NCc4ccco4)nn3c2C)c1 | -6% | 13% | 0% | -7% | 14%
CCOc1ncccc1C(=O)Nc1ncc(C)s1 | 10% | -9% | -29% | -2% | 16%
CCOC(=O)c1c(NC(=O)c2cccnc2)sc(C)c1C | -17% | -1% | -13% | 1% | 5%
CC/C(=N\N=C(/CC)c1ccccc1N)c1ccccc1N | . | . | . | 1% | 7%
CCCOC(=O)c1ccc(Oc2cn[nH]c2-c2ccc(OCC(=O)NN)cc2O)cc1 | 18µM* | 4% | -3% | -4% | 22%
O=C(CCC1CCCN(C(=O)c2ccccc2Cl)C1)N1CCN(c2ccccn2)CC1 (configuration not stated) | ? | -8% | -1% | 2% | 5%
COC(=O)[C@@H](c1ccccc1)N(C)S(=O)(=O)c1cccc(S(=O)(=O)N(C)[C@@H](C(=O)OC)c2ccccc2)c1 | -24% | 4% | -34% | 7% | ?
Cc1ccc(C)c(NC(=S)c2nc3ccccc3s2)c1 | ? | 0.71µM* | 0.4µM* | -4% | -9%
CCN1CNC(=S)N(c2ccccc2OC)C1 | 9% | 0% | -23% | -4% | -7%
Cc1cnc(C(=O)OCC(=O)Nc2cccc3ccccc23)cn1 | 0% | . | . | -5% | 4%
CCN1C[C@@H]2[C@@H]3C(=O)N(Cc4ccccc4)C(=O)[C@@H]3[C@](CC)(C1=O)N2C(=O)c1ccc(F)cc1 | . | . | . | 11% | -1%
CCN(c1cccc(C)c1)S(=O)(=O)c1cc2c3c(c1)CCC(=O)N3CCC2 | 5% | . | . | -89% | ?
Cn1c(N)c(C(=O)COC(=O)CNC(=O)c2ccccc2F)c(=O)n(C)c1=O | ? | . | . | 6% | 4%
COc1ccc(S(=O)(=O)N2Cc3ccccc3CC2C(=O)Nc2nccs2)cc1 (configuration not stated) | ? | 1% | -40% | -9% | 2%
COc1ccc(-c2nc(=S)[nH][nH]2)cc1 | 22% | ? | 10µM* | -13% | -1%
CCOC(=O)C(C)OC(=O)C1=C(C)NC(=O)NC1c1ccc2c(c1)OCO2 (configuration not stated) | -2% | 0% | 1% | -7% | -9%
